Our source for the growth values is PubChem BioAssay (NCI).

About 83,000 compounds went through this panel and 20% of them were active in at least one assay; those are over-represented in the sample as a whole.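 Plates (96-well) were seeded with cells, treated with compound at one concentration, and incubated for 48 hours before percent growth was determined.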 Unmarked numbers belong to inactive results. The source made the active and inactive calls. The calls were made as follows: active = growth percent below 10; inactive = the rest.

Some test systems named below: NCI-H23 lung; NCI-H226 lung; NCI-H322M lung; HOP-62 NSCLC; NCI-H460 lung; HOP-92 NSCLC; NCI-H522 lung; A549/ATCC NSCLC; 786-0 renal; COLO 205 colon; DU-145 prostate; K-562 leukemia; MALME-3M melanoma; MDA-MB-231 breast; RXF 393 renal; SF-268 CNS; SF-295 CNS; SF-539 CNS; UACC-257 melanoma; M14 melanoma.
Common to all, as to test: NCI-60 one-dose screen, 48 h (100 = growth as untreated, 0 = no growth, -100 = all killed)
What all share (conditions): 10 µM unless noted

As to `O=C1Nc2ccccc2C2c3cccn3-c3ccccc3CN12` (stereo not given), the growth was 70.6% in the test on NCI-H23 lung; 78.2% in the test on NCI-H226 lung; 91.5% in the test with NCI-H322M lung; 34.5% with HOP-62 NSCLC; 43.7% in the test with NCI-H460 lung; 29.7% with HOP-92 NSCLC. In addition, the growth in the test with NCI-H522 lung was -7.83% (active); in the test on A549/ATCC NSCLC it was 34.4%; with 786-0 renal, 66.3%; with COLO 205 colon, 39.5%; in the test on DU-145 prostate it was 84.8%; in the test on K-562 leukemia, 12.4%. The growth in the test on MALME-3M melanoma was 52%; in the test with MDA-MB-231 breast, 39.2%; with RXF 393 renal, 59.8%; in the test on SF-268 CNS, 75.1%; in the test on SF-295 CNS, 59.8%; with SF-539 CNS, 55.1%. The growth is 57.3% in the test on UACC-257 melanoma and 20.2% in the test on M14 melanoma.
As for `Oc1c(O)c(Cl)c(Cl)c(Cl)c1Cl`, the growth in the test with NCI-H23 lung is 26.7%; in the test on NCI-H226 lung it was 36.8%; in the test on NCI-H322M lung it was 44.5%; in the test on HOP-62 NSCLC it was 40.1%; in the test with NCI-H460 lung, 15.4%; with HOP-92 NSCLC it was 1.08% (active). Moreover, the growth was -19.6% (active) with NCI-H522 lung; 20.5% with A549/ATCC NSCLC; 57.2% in the test on 786-0 renal; 69.8% in the test with COLO 205 colon; 47.5% in the test with DU-145 prostate; 24.2% with K-562 leukemia. Moreover, the growth in the test with MALME-3M melanoma is 64.7%; in the test on MDA-MB-231 breast it was 44.8%; in the test with RXF 393 renal, 7.31% (active); with SF-268 CNS, 24.2%; in the test with SF-295 CNS, 9.55% (active); in the test with SF-539 CNS it was 20.9%. The growth in the test on UACC-257 melanoma is -9.22% (active); in the test on M14 melanoma, 39.6%.
As for `CC(C)=CCc1c(O)c(C(=O)CC(C)C)c(O)c2c(-c3ccccc3)cc(=O)oc12`, the growth is 26.8% in the test with NCI-H23 lung; 47.4% in the test with NCI-H226 lung; 63.2% in the test with NCI-H322M lung; 84.2% in the test on HOP-62 NSCLC; 27.9% in the test on NCI-H460 lung; -13.2% (active) in the test with HOP-92 NSCLC. Moreover, the growth in the test with NCI-H522 lung is 31.5%; in the test with A549/ATCC NSCLC, 54.6%; with 786-0 renal, 66.2%; in the test on COLO 205 colon, 83.1%; in the test with DU-145 prostate, 61.9%; with K-562 leukemia it was 28%. In addition, the growth was 56.9% in the test on MALME-3M melanoma; 5.93% (active) with MDA-MB-231 breast; 74.1% in the test with RXF 393 renal; 52.1% in the test on SF-268 CNS; 43.4% in the test on SF-295 CNS; 68.9% in the test on SF-539 CNS. The growth in the test with UACC-257 melanoma was 58.1%; in the test on M14 melanoma it was 61%.
`c1ccc(CSC(c2ccccc2)c2ccccc2)cc1`: the growth in the test on NCI-H23 lung was 101%; in the test with NCI-H226 lung, 111%; in the test with NCI-H322M lung, 119%; with HOP-62 NSCLC it was 116%; in the test on NCI-H460 lung, 105%; in the test with HOP-92 NSCLC, 76.2%. In addition, the growth with NCI-H522 lung was 97.6%; in the test with A549/ATCC NSCLC, 103%; in the test on 786-0 renal it was 91.3%; in the test on COLO 205 colon it was 101%; in the test on DU-145 prostate it was 121%; with K-562 leukemia, 105%. The growth in the test with MALME-3M melanoma was 110%; with MDA-MB-231 breast, 119%; in the test with RXF 393 renal, 119%; in the test on SF-268 CNS it was 112%; in the test with SF-295 CNS it was 114%; in the test on SF-539 CNS, 105%. Besides, the growth is 105% with UACC-257 melanoma and 99.1% with M14 melanoma.
With `CC(=O)Oc1ccccc1C(=O)NCCC[Se]C#N`, the growth with NCI-H23 lung is -13.8% (active); with NCI-H226 lung, -22.8% (active); with NCI-H322M lung, 2.65% (active); in the test with HOP-62 NSCLC, -38.8% (active); in the test on NCI-H460 lung it was 1.89% (active); in the test on HOP-92 NSCLC, -18.5% (active). Besides, the growth is 65.2% in the test on NCI-H522 lung; 28.2% in the test with A549/ATCC NSCLC; 104% in the test on 786-0 renal; 112% in the test on COLO 205 colon; -32.9% (active) in the test on DU-145 prostate; 30.2% in the test on K-562 leukemia. The growth in the test on MALME-3M melanoma was -24.5% (active); in the test with MDA-MB-231 breast, -38.5% (active); in the test on RXF 393 renal, -7.78% (active); with SF-268 CNS, -22.3% (active); in the test with SF-295 CNS it was -15.7% (active); with SF-539 CNS it was -72.1% (active). Further, the growth in the test on UACC-257 melanoma was 42.1%; in the test with M14 melanoma, -13.1% (active).
As to `Fc1cccc(NCOOC2(OOCNc3cccc(F)c3)CCCCC2)c1`, the growth is 81.9% in the test with NCI-H23 lung; 112% in the test on NCI-H226 lung; 98.6% in the test with NCI-H322M lung; 90.6% in the test with HOP-62 NSCLC; 104% in the test with NCI-H460 lung; 87.3% in the test on HOP-92 NSCLC. Also, the growth with NCI-H522 lung is 74.9%; in the test with A549/ATCC NSCLC, 89.6%; in the test on 786-0 renal, 85%; with COLO 205 colon, 118%; in the test with DU-145 prostate, 98.6%; in the test with K-562 leukemia, 41.3%. The growth in the test with MALME-3M melanoma is 101%; in the test with MDA-MB-231 breast, 103%; in the test on RXF 393 renal, 108%; with SF-268 CNS, 93%; in the test with SF-295 CNS, 94.3%; in the test with SF-539 CNS, 91.2%. The growth was 88.7% in the test on UACC-257 melanoma and 91.6% in the test with M14 melanoma.
Regarding `CC(=O)O[C@H](C[C@H](C(C)C)N(C)C(=O)[C@@H](NC(=O)[C@H]1CCCCN1C)C(C)C)c1nc(C(=O)NC2CCC(C(=O)O)CC2)cs1` (stereo not given in full), the growth in the test with NCI-H23 lung was 64.8%; with NCI-H226 lung it was 90.6%; in the test on NCI-H322M lung, 72.4%; in the test on HOP-62 NSCLC, 47.1%; in the test with NCI-H460 lung, 26.7%; with HOP-92 NSCLC, 38%. For the same compound, the growth with NCI-H522 lung was -6.59% (active); with A549/ATCC NSCLC it was 57.8%; in the test with 786-0 renal, 46%; in the test with COLO 205 colon, 32.6%; in the test on DU-145 prostate, 41.1%; in the test on K-562 leukemia, 22.8%. In addition, the growth was 61.8% with MALME-3M melanoma; 64.1% in the test on MDA-MB-231 breast; 44.1% with RXF 393 renal; 48.2% in the test with SF-268 CNS; 35.1% in the test on SF-295 CNS; 27.5% in the test with SF-539 CNS. The growth in the test with UACC-257 melanoma is 50%; in the test on M14 melanoma, 41.5%.
For the compound `Cc1cnc(/C=C/C(=O)O)cc1-c1cc2c(cc1C)C(C)(C)CCC2(C)C`, the growth in the test on NCI-H23 lung is 79.2%; with NCI-H226 lung, 82.8%; in the test with NCI-H322M lung, 110%; in the test with HOP-62 NSCLC, 94.4%; with NCI-H460 lung, 85.8%; in the test on HOP-92 NSCLC it was 56.8%. Also, the growth in the test with NCI-H522 lung is 65.8%; in the test on A549/ATCC NSCLC, 63.3%; in the test on 786-0 renal, 76.5%; with COLO 205 colon, 102%; with DU-145 prostate it was 95.7%; in the test with K-562 leukemia it was 109%. For the same compound, the growth in the test on MALME-3M melanoma is 8.87% (active); in the test on MDA-MB-231 breast, 80.9%; in the test with RXF 393 renal, 93.7%; with SF-268 CNS it was 77.6%; in the test on SF-295 CNS, 86.1%; in the test on SF-539 CNS it was 84.3%. In addition, the growth is 38.3% with UACC-257 melanoma and 77.1% with M14 melanoma.
